Our source for the z-score and composite z-score values is PubChem BioAssay.

Active and inactive are the calls of the source. Unless noted, how the calls were made is not given here.

The nature of test [1]: HepG2 liver cancer cell viability effects, profiling panel, resazurin fluorescence, 24 h, PK04 Diversity Set (AID 1172). Further: test concentration not given here. As to conditions: higher = more signal.
Test [2] is described as follows: basal S. cerevisiae growth modulation, no modifier, primary screen, OD600, strain BY4716, 24 h, basal condition (AID 1173). The settings on record: OD600, 24 h, higher = more signal, called active from +8 up or from −8 down.
Test [3] can be described thus: MM1S myeloma cell viability, profiling panel, resazurin fluorescence, basal, 24 h, PK04 Diversity Set (AID 1174).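 Further: MM1S multiple myeloma cell line; test concentration not given here.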 The settings on record: higher = more signal, called active from +8 up or from −8 down.
Test [4] deals with Dihydroorotate dehydrogenase (quinone), mitochondrial (Plasmodium falciparum (isolate 3D7)) (UniProt Q08210). The test is described as follows: PfDHODH enzyme inhibitors, primary screen, biochemical, C-terminal His tag, absorbance 600 nm (AID 1175).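 Further: recombinant parasite enzyme with a five histidine tag at its C terminus; test concentration not given here.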 The settings on record: DCIP absorbance 600 nm, higher = more signal, called active from +8 up or from −8 down.
Test [5] can be described thus: P. aeruginosa biofilm formation inhibitors, primary screen, strain PAO1, LB-PBS medium, absorbance 600 nm (AID 1176). Further: test concentration not given here. The settings on record: P. aeruginosa PAO1 growth/biofilm, A600, 12 h; higher = more signal.
The nature of test [6]: S. cerevisiae RM11-1a growth modifiers, primary screen, strain RM11-1a, OD600, basal, 24 h (AID 1177).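 Further: cultures grown under basal conditions with no added stressor; test concentration not given here.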 As to conditions: OD600, 24 h, higher = more signal, called active from +8 up or from −8 down.
A short description of test [7]: E. coli acrAB mutant growth effects, primary screen, E. coli filamentation inducers, strain DRC39, OD650, 24 h (AID 1178).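 Further: growth measured as culture turbidity by optical density at 650 nm; test concentration not given here.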 The settings on record: higher = more signal, called active from +8 up or from −8 down.
The nature of test [8]: E. coli acrAB mutant growth effects, primary screen, E. coli filamentation inducers, strain DRC39, OD650, 48 h (AID 1179).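 Further: screen aims at cell division blockers that make cells filament.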 As to conditions: E. coli DRC39 delta-acrAB growth, higher = more signal, called active from +8 up or from −8 down.
The nature of test [9]: RPMI8226 myeloma cell viability, profiling panel, resazurin fluorescence, basal, 24 h, PK04 Diversity Set (AID 1180).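 Further: RPMI8826 multiple myeloma cell line at 5000 cells per well; test concentration not given here.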 The settings on record: higher = more signal.
The target of test [10] is E3 ubiquitin-protein ligase XIAP (Homo sapiens) (UniProt P98170). The test is described as follows: XIAP binders, primary screen, biophysical, small-molecule microarray, fluorescence 635 nm (AID 1181).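 Further: score merges 667 nm emission and signal to noise over triplicate slides.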 The settings on record: small-molecule microarray binding, higher = more signal.
E3 ubiquitin-protein ligase XIAP (Homo sapiens), sequence (P98170 whole entry, looked up): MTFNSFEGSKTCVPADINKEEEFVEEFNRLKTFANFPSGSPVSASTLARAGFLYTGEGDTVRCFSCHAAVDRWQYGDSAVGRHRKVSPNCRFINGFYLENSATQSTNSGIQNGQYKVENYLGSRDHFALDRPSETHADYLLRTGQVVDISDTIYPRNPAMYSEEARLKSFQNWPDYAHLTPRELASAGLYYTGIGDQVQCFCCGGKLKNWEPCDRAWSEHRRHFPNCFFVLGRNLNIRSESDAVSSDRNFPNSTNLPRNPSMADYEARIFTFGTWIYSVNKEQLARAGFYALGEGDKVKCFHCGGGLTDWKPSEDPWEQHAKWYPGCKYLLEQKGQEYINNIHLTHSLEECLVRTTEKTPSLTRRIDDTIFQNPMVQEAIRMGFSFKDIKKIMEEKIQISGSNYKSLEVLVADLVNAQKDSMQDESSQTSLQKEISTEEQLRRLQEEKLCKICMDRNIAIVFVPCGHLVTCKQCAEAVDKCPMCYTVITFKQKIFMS

Dihydroorotate dehydrogenase (quinone), mitochondrial (Plasmodium falciparum (isolate 3D7)), sequence (Q08210 whole entry, looked up): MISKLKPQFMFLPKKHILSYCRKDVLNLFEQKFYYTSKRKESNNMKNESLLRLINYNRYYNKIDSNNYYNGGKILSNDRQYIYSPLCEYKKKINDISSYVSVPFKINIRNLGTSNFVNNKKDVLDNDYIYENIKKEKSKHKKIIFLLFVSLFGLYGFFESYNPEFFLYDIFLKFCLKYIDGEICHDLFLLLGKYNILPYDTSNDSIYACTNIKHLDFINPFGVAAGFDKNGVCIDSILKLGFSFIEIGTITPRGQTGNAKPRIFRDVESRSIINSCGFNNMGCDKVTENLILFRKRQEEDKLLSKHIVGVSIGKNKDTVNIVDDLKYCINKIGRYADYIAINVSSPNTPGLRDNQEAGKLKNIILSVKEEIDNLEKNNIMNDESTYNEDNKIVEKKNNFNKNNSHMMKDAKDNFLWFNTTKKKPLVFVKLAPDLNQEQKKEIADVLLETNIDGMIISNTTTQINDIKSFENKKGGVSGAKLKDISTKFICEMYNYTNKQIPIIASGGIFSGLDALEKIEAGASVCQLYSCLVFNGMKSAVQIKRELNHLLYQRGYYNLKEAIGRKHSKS

With `CC1C2C(CCCO)=CC(C3C(=O)N(C(N)=O)C(=O)C23)N1Cc1cccc(OC(F)(F)F)c1` (stereo not given), the z-score was 0.0337 in test [1]; -0.837 (inactive) in test [2]; -0.402 (inactive) in [3]; 0.437 (inactive) in test [5]; -0.369 (inactive) in test [6]; 0.0299 (inactive) in test [7]. The z-score in test [8] is -0.114 (inactive); in test [9], -0.907. Moreover, the composite z-score in [4] was -0.766 (inactive); in test [10], -0.199.
Regarding `CC(C)(C)OC(=O)CC[C@@]1(C(N)=O)N=C(c2ccc(OCCCO)cc2)O[C@@H]1c1ccccc1CN=[N+]=[N-]`, the z-score in test [1] is 0.372; in [2], -0.0901 (inactive); in [3], -0.599 (inactive); in test [5] it was 0.122 (inactive); in test [6], 0.0861 (inactive); in test [7], -0.0622 (inactive). Besides, the z-score is 0.131 (inactive) in test [8] and -0.17 in test [9]. The composite z-score was -1 (inactive) in [4] and 0.119 in [10].
`CCOC(=O)C1=CCC(c2cccn2C(=O)OC(C)(C)C)N(S(=O)(=O)c2ccc(C)cc2)C1` (stereo not given): the z-score was 0.573 in test [1]; -0.902 (inactive) in test [2]; -0.926 (inactive) in [3]; -0.144 (inactive) in [5]; 0.824 (inactive) in test [6]; -0.484 (inactive) in test [7]. Also, the values for the z-score in [8] and in test [9] were 0.605 (inactive) and -0.538, respectively. In addition, the composite z-score in test [4] is 0.068 (inactive); in [10] it was 0.177.
As to `CN1C(=O)C2C=CC(C(O)c3ccc(I)cc3)N(N(c3ccccc3)c3ccccc3)C2C1=O` (stereo not given), the z-score in [1] was -0.476; in test [2], 0.943 (inactive); in [3], -0.788 (inactive); in test [5] it was 0.944 (inactive); in test [6], 0.67 (inactive); in [7], -1.36 (inactive). In addition, the z-score in test [8] is -0.105 (inactive); in test [9], -1.1. Also, the composite z-score is 0.0495 (inactive) in test [4] and 0.95 in test [10].
`COCCOC(=O)N1C(=O)[C@@]2(c3cc(C#CCNC(N)=O)ccc31)[C@H](c1ccc(O)cc1)N1[C@H](c3ccccc3)[C@H](c3ccccc3)OC(=O)[C@H]1[C@@H]2C(=O)N1CCc2cc(OC)c(OC)cc2C1`: the z-score in [1] was -0.328; in [2], 1.66 (inactive); in test [3], -0.202 (inactive); in test [5], 0.902 (inactive); in test [6], 2.24 (inactive); in test [7] it was -0.0681 (inactive). For the same molecule, the z-score in test [8] was -0.119 (inactive); in [9], -0.242. The composite z-score in test [4] was 1.38 (inactive); in test [10], 0.171.
For the molecule `C=CCC(OC(C)=O)[C@@H]1[C@@H](N(Cc2ccc(-c3ccccc3)cc2)C(=O)Cc2ccc(OC)cc2)c2cc(OCCCO)ccc2N1C(=O)c1ccc2ccccc2c1` (stereo not given in full), the z-score was -0.555 in test [1]; -0.562 (inactive) in [2]; -0.536 (inactive) in test [3]; 0.0914 (inactive) in test [5]; -1.21 (inactive) in [6]; 0.174 (inactive) in test [7]. Also, the z-score in test [8] was -0.339 (inactive); in test [9], 0.186. In addition, the figures for the composite z-score in test [4] and in test [10] were -0.804 (inactive) and 0.202, respectively.
As for `O=C1C2C=CC(C(O)C3CCCCC3)N(Nc3ccccc3F)C2C(=O)N1c1ccccc1` (stereo not given), the z-score in test [1] was -1.87; in test [2], -0.701 (inactive); in [3], -0.631 (inactive); in test [5] it was 0.931 (inactive); in test [6] it was -0.375 (inactive); in test [7] it was 0.221 (inactive). For the same molecule, the z-score was -0.1 (inactive) in test [8] and -0.14 in test [9]. The composite z-score in test [4] is -0.572 (inactive); in [10] it was -0.235.
For `Cc1ccc(N2C(=O)c3ccccc3[C@@H](C(=O)NCCN3CCOCC3)[C@@H]2c2ccc(CO)cc2)nc1`, the z-score in [1] is 0.925; in [2], 0.473 (inactive); in test [3] it was 0.544 (inactive); in test [5], -0.618 (inactive); in [6] it was 0.537 (inactive); in [7] it was 0.193 (inactive). In addition, the z-score in test [8] is 0.663 (inactive); in test [9], 0.547. Besides, the figures for the composite z-score in test [4] and in test [10] were 0.434 (inactive) and 0.0095, respectively.
Consider `C=CCNC(=O)[C@H]1[C@@H]2C(=O)O[C@@H](c3ccccc3)[C@@H](c3ccccc3)N2[C@@H](c2ccc(O)cc2)[C@]12C(=O)Nc1ccccc12`, for which the z-score in [1] is 0.715; in test [2], -0.842 (inactive); in [3], 0.557 (inactive); in test [5] it was 1.15 (inactive); in test [6], 1.76 (inactive); in [7], 0.691 (inactive). The z-score in [8] is 0.975 (inactive); in [9] it was -1.34. For the same molecule, the results for the composite z-score in test [4] and in test [10] were 0.776 (inactive) and -0.144, respectively.
`C=C[C@H](C)[C@@H](OC(=O)Nc1ccc(SC)cc1)c1ccc(OCCO)cc1`: the z-score in [1] is -1.01; in [2], -0.773 (inactive); in test [3] it was -0.715 (inactive); in [5], 0.696 (inactive); in [6], 1.08 (inactive); in test [7] it was -1.55 (inactive). Moreover, the z-score in test [8] is -1.71 (inactive); in test [9], -0.894. Besides, the figures for the composite z-score in [4] and in [10] were 0.918 (inactive) and -0.208, respectively.
`COCCOC(=O)N1C(=O)[C@@]2(c3cc(C#CCNC(N)=O)ccc31)[C@H](C(N)=O)[C@H]1C(=O)O[C@H](c3ccccc3)[C@H](c3ccccc3)N1[C@@H]2c1ccc(O)cc1`: the z-score in [1] is 0.296; in [2], -0.156 (inactive); in test [3] it was -0.477 (inactive); in [5], 1.01 (inactive); in test [6] it was 0.532 (inactive); in test [7] it was 0.769 (inactive). Moreover, the z-score in test [8] is 1.33 (inactive); in test [9], -0.392. The composite z-score in test [4] was 0.303 (inactive); in [10], -0.245.
With `O=C1OCCC/C=C\[C@H]2OC34C=CCN(Cc5ccccc5)C(=O)[C@H]3N(CCO)C(=O)[C@@H]4C12` (stereo not given in full), the z-score in test [1] was -0.122; in [2], -0.662 (inactive); in [3] it was 0.99 (inactive); in test [5], -0.152 (inactive); in [6], -0.23 (inactive); in test [7], 1.68 (inactive). Besides, the values for the z-score in [8] and in test [9] were 1.89 (inactive) and 0.936, respectively. Besides, the figures for the composite z-score in [4] and in test [10] were -0.0771 (inactive) and 0.0015, respectively.
With `C=CCOC(=O)[C@@H]1[C@H]2C(=O)O[C@H](c3ccccc3)[C@H](c3ccccc3)N2[C@H](c2ccc(OCCOC(=O)[C@@H]3C[C@@H]4C(=O)N[C@@H](CC(C)C)C(=O)N4[C@@H]3c3ccc(O)cc3)cc2)[C@@]12C(=O)Nc1ccc(I)cc12`, the z-score in test [1] was 0.438; in test [2] it was 0.893 (inactive); in test [3], 0.246 (inactive); in [5] it was 0.848 (inactive); in [6], 1.75 (inactive); in [7] it was 0.703 (inactive). Moreover, the z-score in [8] was -0.215 (inactive); in [9] it was 0.676. The figures for the composite z-score in [4] and in [10] were -1.42 (inactive) and 0.155, respectively.
